Source: PubChem
Most compounds without a hit are left out; they make up all but 3.7% or so of the library.
GLP1R inv ag: GLP-1 receptor (human) inverse agonism. P43220. HEK293 GLP-1R CRE-luciferase, luminescence, 24 h; GLP-1R form is constitutively active. Potency, µM (titrated, usually from 38.3 µM), without a hit: at the top dose activity change, negative = inhibition, most hits filed as inhibitors. 410,000 compounds, 1.6% hits; further: on the % scale 0 is the no-effect control and ±100 the full control effect; nearly all actives have a fitted effect of over 55% in size
Target sequence (P43220 whole entry, looked up): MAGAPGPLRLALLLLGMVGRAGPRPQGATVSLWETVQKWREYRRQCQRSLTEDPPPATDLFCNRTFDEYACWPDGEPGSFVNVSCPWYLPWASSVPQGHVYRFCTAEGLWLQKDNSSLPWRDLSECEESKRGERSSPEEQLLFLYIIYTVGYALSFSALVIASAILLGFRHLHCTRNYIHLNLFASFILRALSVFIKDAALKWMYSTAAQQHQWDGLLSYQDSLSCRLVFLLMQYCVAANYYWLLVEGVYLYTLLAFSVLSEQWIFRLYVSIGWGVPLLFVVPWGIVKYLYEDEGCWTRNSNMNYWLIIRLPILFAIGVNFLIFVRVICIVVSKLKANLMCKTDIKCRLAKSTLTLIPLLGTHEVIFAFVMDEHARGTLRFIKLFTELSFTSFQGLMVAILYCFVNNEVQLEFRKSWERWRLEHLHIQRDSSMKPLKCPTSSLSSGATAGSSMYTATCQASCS
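Assay principle: reduced luminescence from a cAMP-responsive reporter in HEK293 cells co-expressing a constitutively active GLP-1R. Conditions: 24 hr compound incubation, 37 deg C, 5% CO2.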
GLP1R ag: agonists of human GLP-1 receptor; HEK293 GLP-1R CRE-luciferase, luminescence, 4-6 h; cells express a hypersensitive GLP-1R form; 380,000 compounds, 0.007% hits; Potency, µM (series often up to 45.6 µM), for the others: top-dose activation, hits mostly activators; further: % of control where 0% means no effect
HepG2 tox: HepG2 cytotoxicity, counter-screen for TGF-b inhibitors. HepG2 CAGA-GFP viability, ATP luminescence, 18 h. Potency, µM (top dose mostly 46.1 µM), for the others: at the top dose activity change, negative = cytotoxicity, most hits filed as cytotoxic. 410,000 compounds, 0.76% hits
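CellTiter-Glo luminescence gave cytotoxicity after 18 hours at 37 degrees C. The cells were HepG2 CAGA-GFP in 1% FBS DMEM, stimulated with 500 pg/mL TGF-beta after compound addition. %Activity was normalised to no-cell wells (complete cell-killing) and DMSO (no toxicity), and curves were fitted and classified.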
TGFb SMAD3 inh: inhibitors of TGF-b signaling; HepG2 CAGA-GFP TGF-b/SMAD3 reporter, GFP fluorescence, 18 h; TGF-beta stimulated, 500 pg/mL final; Potency, µM (highest dose often 46.1 µM), inactives show at the top dose activity, negative = inhibition, hits mostly inhibitors; 410,000 compounds, 1.2% hits; AID 588855; further: on the % scale 0 is the no-effect control and ±100 the full control effect; nearly all actives have a fitted effect of over 65% in size
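Smad-responsive CAGA-GFP expression was quantified in HEPG2 cells exposed to compounds and 500 pg/mL final TGF-beta for 18 h at 37 degrees C; unstimulated wells defined full inhibition.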
ATXN viability: viability counter-screen for ATXN expression inhibitors; Potency, µM (highest dose often 56.7 µM), usual class: cytotoxic; S2 cells (HEK-293 line with an ATXN2-luciferase reporter) viability, CellTiter-Fluor protease fluorescence, 24 h; 400,000 compounds, 0.49% hits; further: nearly all actives have a fitted effect of over 40% in size
ATXN2 expr inh: reduces ATXN2 reporter expression in HEK-293 cells | AID 1745845 | HEK-293 ATXN2-luciferase reporter, luminescence, 24 h | Potency, µM (titrated, usually from 57 µM), inactives show at the top dose activity change, negative = inhibition, hits mostly inhibitors | 360,000 compounds, 0.72% hits; further: on the % scale 0 is the no-effect control and ±100 the full control effect; nearly all actives have a fitted effect of over 55% in size
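ATXN2-luciferase reporter cells (luciferase flanked by upstream and downstream ATXN2 gene portions) were treated 24 h at 37 °C with compounds at up to 57 uM. SteadyGlo luminescence gave expression; GF-AFC fluorescence gave viability.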
* hit, by the source's call; [ ] = dose if it differs, or a comment. The call rests on the fitted dose curve; in most records, active means well fitted curve in the direction sought with a large enough effect; inconclusive means small, poorly fitted or top-dose-only effect, or another doubt; inactive means no such curve, though single readings can be large; an effect the other way counts as inactive or inconclusive. Potency means the concentration at half of the fitted maximal effect.

`CC1(C)SC2C(NC(=O)C(c3ccccc3)S(=O)(=O)O)C(=O)N2C1C(=O)O` (stereo not given) gave GLP1R ag -1.9%.
COc1ccc([C@H]2C[C@H](O)[C@@H](n3cc(-c4ccc(F)cc4)nn3)CN2Cc2cccs2)cc1 was read as GLP1R inv ag inconclusive, GLP1R ag 10.7%, HepG2 tox -103.4%, TGFb SMAD3 inh inconclusive, ATXN viability 28.2µM* and ATXN2 expr inh 15.8µM*.
Screening O=C(CCCn1c2ccccc2c(=O)c2ccccc21)Nc1cccc(Cl)c1 returned GLP1R inv ag 6.31µM*, HepG2 tox -30.3%, TGFb SMAD3 inh 12.6µM* and ATXN2 expr inh inconclusive.
Screening CCc1nc2c(cnn2-c2ccc(Cl)cc2)c(=O)n1-c1ccc(OC)c(Cl)c1 returned GLP1R inv ag 3.4%, HepG2 tox 5.8% and TGFb SMAD3 inh 19.8%.
Screening Cc1ccc2c(c1)c1c(n2CC(O)Cn2c(C)nc3ccccc32)CCCC1 (stereo not given) returned GLP1R inv ag inconclusive, GLP1R ag -2.4%, HepG2 tox -96.4%, TGFb SMAD3 inh inconclusive, ATXN viability 31.6µM* and ATXN2 expr inh inconclusive.
Screening CC(O)CN1C(=O)C(CC(=O)Nc2ccc(Cl)cc2)SC1=Nc1ccccc1 (stereo not given) returned GLP1R inv ag inconclusive, GLP1R ag -18.9%, HepG2 tox -67.2%, TGFb SMAD3 inh 11.2µM*, ATXN viability inconclusive and ATXN2 expr inh inconclusive.
`CCC(=O)NC(c1ccccc1OC)c1ccc2cccnc2c1O` (stereo not given) gave GLP1R inv ag inconclusive, GLP1R ag -0.1%, HepG2 tox 3.55µM*, TGFb SMAD3 inh 2.51µM*, ATXN viability inconclusive and ATXN2 expr inh inconclusive.
O=C(/C=C/c1cccc([N+](=O)[O-])c1)NCCSCc1ccccc1Cl was read as GLP1R inv ag inconclusive, GLP1R ag 17.2%, HepG2 tox -30.1%, TGFb SMAD3 inh -8.4%, ATXN viability inactive and ATXN2 expr inh 2.3%.
O=C(Cc1ccc(Br)cc1)Nc1cccc(S(=O)(=O)N2CCCCC2)c1 was read as GLP1R inv ag 10µM*, GLP1R ag 2.5%, HepG2 tox -17.8%, TGFb SMAD3 inh inconclusive and ATXN viability inconclusive.
`O=S(=O)(CC(CN1CCCC1)N1CCCC1)c1ccc2ccccc2c1` (stereo not given) gave GLP1R inv ag 0.0%, GLP1R ag -3.5%, HepG2 tox -24.0%, TGFb SMAD3 inh 0.0%, ATXN viability 11.2µM* and ATXN2 expr inh -0.9%.
For Cc1onc(-c2ccc(Cl)cc2)c1-c1ccnc(SCC(=O)Nc2cc(Cl)cc(Cl)c2)n1 the results were GLP1R inv ag 3.55µM*, GLP1R ag 1.6%, HepG2 tox 1.2%, TGFb SMAD3 inh inconclusive, ATXN viability inactive and ATXN2 expr inh -17.1%.
For COc1ccc(CCNS(=O)(=O)c2ccc(F)c(C(=O)Nc3ccc(Cl)cc3)c2)cc1OC the results were GLP1R inv ag inconclusive, HepG2 tox -20.7%, TGFb SMAD3 inh inconclusive, ATXN viability inconclusive and ATXN2 expr inh inconclusive.
`Cc1ccc(-c2onc(C)c2C)cc1S(=O)(=O)Nc1cccc(Cl)c1C` gave GLP1R inv ag 10µM*, HepG2 tox -38.0% and TGFb SMAD3 inh -30.9%.
For CN(C)S(=O)(=O)c1ccc(C(=O)Nc2nnc(SCC(=O)N3CCOCC3)s2)cc1 the results were GLP1R inv ag -7.0%, GLP1R ag -1.7%, HepG2 tox -6.0%, TGFb SMAD3 inh -4.9% and ATXN viability inactive.
`COc1cccc(-c2nnc3n2N=C(C(C)(C)C)CS3)c1` gave GLP1R inv ag 11.2µM*, GLP1R ag -17.7%, HepG2 tox -16.3%, TGFb SMAD3 inh inconclusive, ATXN viability inactive and ATXN2 expr inh inconclusive.
For CC(C)=CCc1c2c(c3occ(-c4ccc(O)cc4)c(=O)c3c1O)C=CC(C)(C)O2 the results were GLP1R inv ag inconclusive, GLP1R ag -10.2%, HepG2 tox 10µM*, TGFb SMAD3 inh 7.94µM* and ATXN2 expr inh inconclusive.
COc1ccc(-c2nc(Cn3c(SCc4ccc(F)cc4)nc4cccnc43)c(C)o2)cc1 was read as GLP1R inv ag -5.5%, HepG2 tox -25.9% and TGFb SMAD3 inh inconclusive.
For OCCN1CCN(Cc2ccc3c(c2)CN(Cc2cnc(-c4ccccc4)s2)CCO3)CC1 the results were ATXN viability inactive.
For CCc1ccccc1NS(=O)(=O)c1ccc2c(c1)CC(=O)N2 the results were GLP1R inv ag 7.1%, GLP1R ag -1.5%, HepG2 tox -25.8%, TGFb SMAD3 inh -1.1%, ATXN viability inactive and ATXN2 expr inh 2.4%.
CCN1/C(=C/c2ccc3cccc(C)c3[n+]2CC)Sc2ccccc21 was read as GLP1R inv ag inconclusive, GLP1R ag -18.2%, HepG2 tox 14.1µM*, TGFb SMAD3 inh 263.9%, ATXN viability inconclusive and ATXN2 expr inh inconclusive.
Screening O=C(N/N=C/c1ccccn1)c1sc2ccccc2c1Cl returned GLP1R inv ag inconclusive, GLP1R ag 0.9%, HepG2 tox -28.0%, TGFb SMAD3 inh inconclusive and ATXN viability inconclusive.
Cc1ccc(-n2ncc(C(=O)NCCN3CCc4ccccc4C3)c2C2CCN(C(=O)OC(C)(C)C)CC2)c(C)c1 was read as GLP1R inv ag inconclusive, HepG2 tox -45.1%, TGFb SMAD3 inh 15.8µM* and ATXN2 expr inh inconclusive.
Screening COc1cc(OC)c(OC)cc1CN1CCOc2ccc(CN3CCN(C(C)=O)CC3)cc2C1 returned ATXN viability inactive.
Cc1cccc2sc(NC(=O)CCNS(=O)(=O)c3cccc4nonc34)nc12 was read as GLP1R inv ag inconclusive, GLP1R ag 2.7%, HepG2 tox 20µM*, TGFb SMAD3 inh inconclusive, ATXN viability inactive and ATXN2 expr inh -4.0%.
`CCC[C@H](CN[C@@H](CNC)[C@H](C)CC)NCCc1cc(C(F)(F)F)cc(C(F)(F)F)c1` gave GLP1R inv ag inconclusive, GLP1R ag -5.9%, HepG2 tox 22.4µM*, TGFb SMAD3 inh 15.8µM* and ATXN2 expr inh inconclusive.
CS(=O)(=O)c1ccc(C(=O)OCC(=O)N2CCOCC2)cc1[N+](=O)[O-] was read as GLP1R ag -8.5%, HepG2 tox 8.91µM*, TGFb SMAD3 inh 7.08µM*, ATXN viability inconclusive and ATXN2 expr inh inconclusive.
O=C(N/N=C/c1cn(Cc2ccccc2)c2ccccc12)c1cc(O)cc(O)c1 was read as GLP1R inv ag 1.2%, GLP1R ag inconclusive, HepG2 tox -17.4%, TGFb SMAD3 inh 1.3%, ATXN viability inactive and ATXN2 expr inh 3.5%.
